We go through 28 compounds from the supplement of paper PMC7366291.

What all share (conditions): 25 µM; exposure: 24-48 hpf
Assay [1] deals with Danio rerio Tg(wt1b:EGFP) embryo, pronephros. Nature of the assay: glomerular separation, fold change vs DMSO control; higher = glomeruli further apart (abnormal). Summed up:
(§1)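 In HEPES-buffered E3 with 0.003% PTU and 0.5% DMSO, dechorionated Tg(wt1b:EGFP) zebrafish embryos were exposed to 25 μM compound from 24 to 48 hpf at 28.5°C. Pronephroi were then imaged dorsally at 470 nm in 10 z-slices, in 96-well plates filled with agarose. On maximum projections, a Fiji macro turned 16 manually placed reference points into distances and angles, and values more than 2 SD from the feature mean were excluded. Features are fold changes relative to the mean of DMSO-treated embryos from the same day.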

For assay [2] the test system is unchanged. Nature of the assay: glomerular width (mean of left and right), fold change vs DMSO control; higher = wider glomerulus. In outline:
as §1

The test system is the same in assay [3]. Nature of the assay: pronephric angle neck segment to proximal convoluted tubule (mean of left and right), fold change vs DMSO control; higher = larger pronephric angle. In outline:
as §1

For assay [4] the test system is unchanged. The assay is described as follows: fraction of imaged embryos annotated as normal kidney; higher = less nephrotoxic; extreme values may be limits of the assay. Summed up: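 Dechorionated Tg(wt1b:EGFP) zebrafish embryos were incubated with 25 μM compound in 0.5% DMSO, 5 mM HEPES-buffered E3 and 0.003% PTU from 24 to 48 hpf at 28.5°C. Pronephroi were then imaged by widefield fluorescence, and the fraction of embryos per treatment assigned by hand to the normal-kidney category is given.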

Structures are written as SMILES. Structures can show the parent of a compound that is named as a salt. ± gives the standard deviation or the standard deviation of the averaged measurements.

`NC(=O)C(c1ccccc1)(c1ccccc1)[C@@H]1CCN(CCc2ccc3c(c2)CCO3)C1` [Darifenacin hydrobromide] yielded a glomerular separation in assay [1] of 0.963 ± 0.39. The glomerular width in assay [2] was determined as 1.09 ± 0.019. Moreover, the “pronephric angle neck segment” value in assay [3] turned out to be 1 ± 0.029.
Consider `NC(=O)OCC(O)COc1ccc(Cl)cc1` (centres undefined) [Chlorphensin carbamate], for which, in assay [1], the glomerular separation turned out to be 0.973 ± 0.47. The same compound came in with a glomerular width in assay [2] of 0.982 ± 0.071. Besides, the “fraction of imaged embryos annotated as normal kidney” value (“fraction of imaged embryos annotated” below) in assay [4] is 0.833. For the same compound, the “pronephric angle neck segment” value in assay [3] turned out to be 1.12 ± 0.099.
Compound `Cc1c(O)cccc1C(=O)N[C@@H](CSc1ccccc1)[C@H](O)CN1C[C@H]2CCCC[C@H]2C[C@H]1C(=O)NC(C)(C)C` [Nelfinavir mesylate] gave a glomerular separation in assay [1] of 0.563 ± 0.13. Also, the glomerular width in assay [2] worked out at 1.05 ± 0.017. In addition, the “fraction of imaged embryos annotated” value in assay [4] stood at 1. For the same compound, the “pronephric angle neck segment” value in assay [3] is 0.954 ± 0.03.
Consider `CC1(C)[C@H](C(=O)O)N2C(=O)C[C@H]2S1(=O)=O` [Sulbactam], for which the glomerular separation in assay [1] turned out to be 0.653 ± 0.18. In assay [2], this compound came in with a glomerular width of 1.07 ± 0.04. Besides, the “pronephric angle neck segment” value in assay [3] turned out to be 0.952 ± 0.039.
In assay [1], `N=C(N)NC(=O)Cc1c(Cl)cccc1Cl` [Guanfacine hydrochloride] showed a glomerular separation of 0.827 ± 0.15. The glomerular width in assay [2] turned out to be 1.08 ± 0.1. The “fraction of imaged embryos annotated” value in assay [4] is 0.583. In addition, the “pronephric angle neck segment” value in assay [3] amounted to 0.978 ± 0.025.
For `c1ccc(-c2ccc(C(c3ccccc3)n3ccnc3)cc2)cc1` (centres undefined) [Bifonazole], in that order: 1.24 ± 0.55, 0.786 ± 0.019, 0.417 and 1.22 ± 0.14.
Turning to `CCC(C)(C)C(=O)O[C@H]1C[C@@H](C)C=C2C=C[C@H](C)[C@H](CC[C@@H]3C[C@@H](O)CC(=O)O3)[C@H]21` [Simvastatin], in assay [1], the glomerular separation was found to be 4.7 ± 1.8. This compound displayed a glomerular width in assay [2] of 0.658 ± 0.034. For the same compound, the “pronephric angle neck segment” value in assay [3] amounted to 1.8 ± 0.065.
Turning to `O=C(O)CN(CCN(CC(=O)O)CC(=O)O)CCN(CC(=O)O)CC(=O)O` [Pentetic acid], in assay [1], the glomerular separation turned out to be 1.23 ± 0.47. In assay [2], this compound gave a glomerular width of 0.98 ± 0.017. Also, the “fraction of imaged embryos annotated” value in assay [4] amounted to 0.917. Also, the “pronephric angle neck segment” value in assay [3] was determined as 0.9888 ± 0.0057.
In assay [1], `Clc1ccc(CCC(Cn2ccnc2)Sc2c(Cl)cccc2Cl)cc1` (centres undefined) [Butoconazole nitrate] returned a glomerular separation of 2.43 ± 1.2. Moreover, the glomerular width in assay [2] was 0.767 ± 0.047. Also, in assay [4], the “fraction of imaged embryos annotated” value worked out at 0. Besides, in assay [3], the “pronephric angle neck segment” value is 1.25 ± 0.056.
Turning to `Cc1cc(C(=O)NNCc2ccccc2)no1` [Isocarboxazid], the glomerular separation in assay [1] was 1.01 ± 0.72. In assay [2], this compound yielded a glomerular width of 1.21 ± 0.067. In assay [4], the “fraction of imaged embryos annotated” value turned out to be 0.25. Besides, in assay [3], the “pronephric angle neck segment” value is 1.382 ± 0.0021.
`CNC(C)CCC=C(C)C` (centres undefined) [Isometheptene mucate]: the glomerular separation in assay [1] was determined as 0.941 ± 0.26. This compound also had a glomerular width in assay [2] of 0.958 ± 0.039. Further, the “fraction of imaged embryos annotated” value in assay [4] was determined as 0.917. Moreover, in assay [3], the “pronephric angle neck segment” value is 0.977 ± 0.024.
Consider `CC[C@H](C)[C@H](N)C1=N[C@H](C(=O)N[C@@H](CC(C)C)C(=O)N[C@H](CCC(=O)O)C(=O)N[C@H](C(=O)N[C@H]2CCCCNC(=O)[C@H](CC(N)=O)NC(=O)[C@@H](CC(=O)O)NC(=O)[C@H](Cc3cnc[nH]3)NC(=O)[C@@H](Cc3ccccc3)NC(=O)[C@H]([C@@H](C)CC)NC(=O)[C@@H](CCCN)NC2=O)[C@@H](C)CC)CS1` [Bacitracin], for which the glomerular separation in assay [1] was determined as 0.822 ± 0.28. The compound also had a glomerular width in assay [2] of 0.912 ± 0.019. Also, the “fraction of imaged embryos annotated” value in assay [4] came out at 1. In assay [3], the “pronephric angle neck segment” value came out at 1.01 ± 0.013.
In assay [1], `Clc1cccc(Cl)c1NC1=NCCN1` [Clonidine hydrochloride] returned a glomerular separation of 0.954 ± 0.35. The glomerular width in assay [2] amounted to 1.001 ± 0.0053. In assay [4], the “fraction of imaged embryos annotated” value worked out at 0.583. Besides, the “pronephric angle neck segment” value in assay [3] worked out at 0.96 ± 0.067.
For `O=c1oc2ccccc2c(O)c1Cc1c(O)c2ccccc2oc1=O` [Dicumarol], in that order: 0.799 ± 0.23, 0.772 ± 0.025, 0.9 and 1.14 ± 0.08.
In turn, `Cc1cc2c(cc1S(N)(=O)=O)S(=O)(=O)CCC2` [Meticrane] showed a glomerular separation in assay [1] of 0.987 ± 0.28. Moreover, the glomerular width in assay [2] was determined as 0.9447 ± 0.0016. In addition, the “fraction of imaged embryos annotated” value in assay [4] was 0.917. Besides, the “pronephric angle neck segment” value in assay [3] was found to be 1.01 ± 0.04.
Consider `Oc1ccc(C2CNCCc3c2cc(O)c(O)c3Cl)cc1` (centres undefined) [Fenoldopam], for which, in assay [1], the glomerular separation worked out at 0.757 ± 0.32. Besides, in assay [2], the glomerular width is 1.01 ± 0.038. Moreover, in assay [4], the “fraction of imaged embryos annotated” value is 0.917. Besides, the “pronephric angle neck segment” value in assay [3] was determined as 0.979 ± 0.053.
Consider `CN(C)CCCO[C@@H]1[C@H]2OC(C)(C)O[C@H]2O[C@@H]1[C@H](O)CO` [Amiprilose hydrochloride], for which the glomerular separation in assay [1] worked out at 1.12 ± 0.66. This compound also showed a glomerular width in assay [2] of 1.08 ± 0.071. Moreover, the “fraction of imaged embryos annotated” value in assay [4] worked out at 0.667. The “pronephric angle neck segment” value in assay [3] was 1 ± 0.02.
In assay [1], `CNCC(O)c1ccc(OC(=O)C(C)(C)C)c(OC(=O)C(C)(C)C)c1` (centres undefined) [Dipivefrin hydrochloride] registered a glomerular separation of 0.794 ± 0.16. Further, the glomerular width in assay [2] worked out at 1.04 ± 0.036. Further, in assay [4], the “fraction of imaged embryos annotated” value was 0.833. Further, in assay [3], the “pronephric angle neck segment” value came out at 1.03 ± 0.081.
Consider `COc1ccc(OC)c(C(O)CNC(=O)CN)c1` (centres undefined) [Midodrine hydrochloride], for which, in assay [1], the glomerular separation came to 0.483 ± 0.2. In assay [2], the glomerular width worked out at 1.2 ± 0.062. Besides, in assay [4], the “fraction of imaged embryos annotated” value is 0.833. For the same compound, the “pronephric angle neck segment” value in assay [3] was 0.765 ± 0.013.
In assay [1], `CCCNC(C)(C)COC(=O)c1ccccc1` [Meprylcaine hydrochloride] displayed a glomerular separation of 1.08 ± 0.26. Besides, in assay [2], the glomerular width amounted to 0.936 ± 0.03. In addition, the “fraction of imaged embryos annotated” value in assay [4] is 1. Further, in assay [3], the “pronephric angle neck segment” value stood at 0.9842 ± 0.0035.
Consider `CC(C)(CO)C(O)C(=O)NCCCO` (centres undefined) [Panthenol (D)], for which the glomerular separation in assay [1] was found to be 0.954 ± 0.35. This compound registered a glomerular width in assay [2] of 1.001 ± 0.0062. Also, in assay [4], the “fraction of imaged embryos annotated” value was found to be 0.75. Besides, in assay [3], the “pronephric angle neck segment” value came out at 1.008 ± 0.005.
`CC(=C(CCO)SSCC1CCCO1)N(C=O)Cc1cnc(C)nc1N` (stereo in doubt) [Fursultiamine Hydrochloride]: the glomerular separation in assay [1] amounted to 1.06 ± 0.24. Besides, in assay [2], the glomerular width was 0.996 ± 0.027. The “fraction of imaged embryos annotated” value in assay [4] was 0.833. The “pronephric angle neck segment” value in assay [3] is 1.005 ± 0.0057.
As for `C[C@]12C[C@H](O)[C@H]3[C@@H](CCC4=CC(=O)CC[C@@]43C)[C@@H]1CC[C@@H]2C(=O)CO` [Corticosterone], the glomerular separation in assay [1] was determined as 1.36 ± 0.4. For the same compound, the glomerular width in assay [2] was 1.13 ± 0.026. In assay [4], the “fraction of imaged embryos annotated” value was determined as 0.417. Also, in assay [3], the “pronephric angle neck segment” value amounted to 1.01 ± 0.019.
Consider `CC1(C)S[C@@H]2[C@H](NC(=O)[C@H](N)c3ccccc3)C(=O)N2[C@H]1C(=O)O` [Ampicillin trihydrate], for which, in assay [1], the glomerular separation amounted to 0.924 ± 0.41. In addition, the glomerular width in assay [2] worked out at 1.03 ± 0.016. Also, the “fraction of imaged embryos annotated” value in assay [4] stood at 0.917. Besides, the “pronephric angle neck segment” value in assay [3] was determined as 1.03 ± 0.025.
Compound `Nc1ccc(S(=O)(=O)Nc2ccc(Cl)nn2)cc1` [Sulfachloropyridazine] had a glomerular separation in assay [1] of 0.92 ± 0.34. In assay [2], this compound came in with a glomerular width of 0.973 ± 0.029. The “fraction of imaged embryos annotated” value in assay [4] was determined as 0.75. For the same compound, the “pronephric angle neck segment” value in assay [3] was 1.017 ± 0.0048.
For `C[C@@H]1NC(=O)NC1=O` [Methylhydantoin-5-(L)], in that order: 0.772 ± 0.24, 0.967 ± 0.048, 1 and 0.995 ± 0.031.
In assay [1], `COc1cc([C@@H]2c3cc4c(cc3[C@@H](O[C@@H]3O[C@@H]5CO[C@@H](C)O[C@H]5[C@H](O)[C@H]3O)[C@H]3COC(=O)[C@H]23)OCO4)cc(OC)c1O` [Etoposide] returned a glomerular separation of 0.917 ± 0.24. Moreover, in assay [2], the glomerular width turned out to be 1.052 ± 0.0085. Also, the “fraction of imaged embryos annotated” value in assay [4] was determined as 0.75. Besides, in assay [3], the “pronephric angle neck segment” value came out at 0.982 ± 0.013.
The compound `CN(C)CCCSC(=N)N` [Dimaprit dihydrochloride] returned a glomerular separation in assay [1] of 0.745 ± 0.36. Moreover, in assay [2], the glomerular width worked out at 1.05 ± 0.052. Further, the “fraction of imaged embryos annotated” value in assay [4] worked out at 0.75. In addition, the “pronephric angle neck segment” value in assay [3] was 1 ± 0.022.
